According to the supplement of paper PMC10849652:
About 7,900 targets were measured; listed, in parts, are those with a hit and a random draw of the rest. About 0.6% of all pairs of compound and target were hits.

Compound: CCCS(=O)(=O)Nc1ccc(F)c(C(=O)c2c[nH]c3ncc(Cl)cc23)c1F
Test: log2 fold change, soluble protein after heating vs DMSO (PISA); higher = thermal stabilisation; K562 cells, 10 uM, 30 min; active = over 0.2 and 3.5 SD of the protein, either way, in both replicates (recomputed)
Procedure, shortened: (§1)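 K562 cells at 2×10^6 cells/mL were exposed to 10 μM compound for 30 min, then aliquots were heated for 3 min across 48°C-58°C, pooled, and extracted in PBS containing 0.5% NP-40 at 4°C. The supernatant after 21,000xg for 90 min was taken as soluble protein and measured by TMTpro 16plex LC-MS/MS with channel sums equalised. Thermal stability is reported relative to control samples, with values from duplicates. Fold changes are given on a log2 scale.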

Sequence of UniProt Q9P1Y6 (Q9P1Y6 whole entry, looked up): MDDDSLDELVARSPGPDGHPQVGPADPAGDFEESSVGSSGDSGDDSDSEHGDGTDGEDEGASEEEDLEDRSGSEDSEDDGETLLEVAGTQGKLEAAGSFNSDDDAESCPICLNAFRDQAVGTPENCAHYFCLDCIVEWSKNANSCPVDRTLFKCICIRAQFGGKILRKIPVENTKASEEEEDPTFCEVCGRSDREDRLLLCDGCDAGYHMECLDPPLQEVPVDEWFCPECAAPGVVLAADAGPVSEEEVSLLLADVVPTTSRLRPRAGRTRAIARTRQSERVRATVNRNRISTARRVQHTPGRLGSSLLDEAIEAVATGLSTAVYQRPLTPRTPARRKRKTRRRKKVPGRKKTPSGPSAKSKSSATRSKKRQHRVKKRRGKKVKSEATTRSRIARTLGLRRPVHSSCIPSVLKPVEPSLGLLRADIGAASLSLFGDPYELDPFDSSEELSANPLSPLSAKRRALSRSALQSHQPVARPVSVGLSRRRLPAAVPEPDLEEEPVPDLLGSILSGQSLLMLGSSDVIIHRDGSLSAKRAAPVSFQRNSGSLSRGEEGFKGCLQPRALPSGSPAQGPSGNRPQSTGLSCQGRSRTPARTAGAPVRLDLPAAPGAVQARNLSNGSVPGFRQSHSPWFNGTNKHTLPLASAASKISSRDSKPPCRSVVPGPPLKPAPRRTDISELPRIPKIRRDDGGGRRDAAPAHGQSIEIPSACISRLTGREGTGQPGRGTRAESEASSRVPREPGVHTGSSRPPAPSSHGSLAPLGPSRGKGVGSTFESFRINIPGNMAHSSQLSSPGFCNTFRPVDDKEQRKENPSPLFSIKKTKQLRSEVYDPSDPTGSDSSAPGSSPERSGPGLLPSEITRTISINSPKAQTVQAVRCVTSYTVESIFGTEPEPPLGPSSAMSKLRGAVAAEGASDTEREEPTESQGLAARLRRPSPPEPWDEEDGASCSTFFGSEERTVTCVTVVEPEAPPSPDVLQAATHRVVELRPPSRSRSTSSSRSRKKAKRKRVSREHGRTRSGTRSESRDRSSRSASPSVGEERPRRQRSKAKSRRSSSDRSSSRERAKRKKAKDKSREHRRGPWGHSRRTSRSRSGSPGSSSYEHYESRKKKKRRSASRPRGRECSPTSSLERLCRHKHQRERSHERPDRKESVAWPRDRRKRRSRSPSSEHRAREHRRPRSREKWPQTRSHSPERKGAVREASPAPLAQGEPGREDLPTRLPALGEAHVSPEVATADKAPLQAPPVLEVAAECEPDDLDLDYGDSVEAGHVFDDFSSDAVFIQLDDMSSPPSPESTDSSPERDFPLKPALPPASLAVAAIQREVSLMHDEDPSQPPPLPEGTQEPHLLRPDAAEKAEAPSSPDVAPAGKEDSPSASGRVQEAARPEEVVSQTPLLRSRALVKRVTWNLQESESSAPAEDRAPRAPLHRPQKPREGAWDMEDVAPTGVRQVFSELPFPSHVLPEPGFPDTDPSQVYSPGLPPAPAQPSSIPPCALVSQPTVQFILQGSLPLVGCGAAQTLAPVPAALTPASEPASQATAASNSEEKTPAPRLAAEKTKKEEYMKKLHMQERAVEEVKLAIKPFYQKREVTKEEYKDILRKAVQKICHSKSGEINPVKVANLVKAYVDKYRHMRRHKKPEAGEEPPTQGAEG
Sequence of UniProt O43924 (O43924 whole entry, looked up): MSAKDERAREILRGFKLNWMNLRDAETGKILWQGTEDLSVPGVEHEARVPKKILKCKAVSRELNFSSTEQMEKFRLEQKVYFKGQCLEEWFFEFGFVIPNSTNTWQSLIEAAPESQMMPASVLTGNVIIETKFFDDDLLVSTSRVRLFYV
Sequence of UniProt Q13362 (Q13362 whole entry, looked up): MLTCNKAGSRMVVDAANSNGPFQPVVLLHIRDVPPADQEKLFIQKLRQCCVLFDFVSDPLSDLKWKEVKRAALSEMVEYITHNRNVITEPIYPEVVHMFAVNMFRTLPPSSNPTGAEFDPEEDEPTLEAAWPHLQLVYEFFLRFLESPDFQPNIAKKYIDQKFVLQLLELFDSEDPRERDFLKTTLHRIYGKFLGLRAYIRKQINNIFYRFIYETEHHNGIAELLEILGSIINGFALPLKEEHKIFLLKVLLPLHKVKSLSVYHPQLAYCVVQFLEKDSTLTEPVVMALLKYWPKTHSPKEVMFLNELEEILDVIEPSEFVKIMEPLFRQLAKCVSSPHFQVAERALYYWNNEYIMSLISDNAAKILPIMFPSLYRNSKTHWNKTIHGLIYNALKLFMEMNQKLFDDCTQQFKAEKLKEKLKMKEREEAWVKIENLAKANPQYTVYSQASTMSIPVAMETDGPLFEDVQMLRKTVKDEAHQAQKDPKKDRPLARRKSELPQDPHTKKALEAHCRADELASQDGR
Sequence of UniProt Q6EEV4 (Q6EEV4 whole entry, looked up): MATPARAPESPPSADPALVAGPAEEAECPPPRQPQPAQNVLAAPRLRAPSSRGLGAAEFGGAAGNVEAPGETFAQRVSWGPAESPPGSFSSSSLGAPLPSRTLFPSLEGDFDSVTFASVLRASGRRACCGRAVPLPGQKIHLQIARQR
Sequence of UniProt O94913 (O94913 whole entry, looked up): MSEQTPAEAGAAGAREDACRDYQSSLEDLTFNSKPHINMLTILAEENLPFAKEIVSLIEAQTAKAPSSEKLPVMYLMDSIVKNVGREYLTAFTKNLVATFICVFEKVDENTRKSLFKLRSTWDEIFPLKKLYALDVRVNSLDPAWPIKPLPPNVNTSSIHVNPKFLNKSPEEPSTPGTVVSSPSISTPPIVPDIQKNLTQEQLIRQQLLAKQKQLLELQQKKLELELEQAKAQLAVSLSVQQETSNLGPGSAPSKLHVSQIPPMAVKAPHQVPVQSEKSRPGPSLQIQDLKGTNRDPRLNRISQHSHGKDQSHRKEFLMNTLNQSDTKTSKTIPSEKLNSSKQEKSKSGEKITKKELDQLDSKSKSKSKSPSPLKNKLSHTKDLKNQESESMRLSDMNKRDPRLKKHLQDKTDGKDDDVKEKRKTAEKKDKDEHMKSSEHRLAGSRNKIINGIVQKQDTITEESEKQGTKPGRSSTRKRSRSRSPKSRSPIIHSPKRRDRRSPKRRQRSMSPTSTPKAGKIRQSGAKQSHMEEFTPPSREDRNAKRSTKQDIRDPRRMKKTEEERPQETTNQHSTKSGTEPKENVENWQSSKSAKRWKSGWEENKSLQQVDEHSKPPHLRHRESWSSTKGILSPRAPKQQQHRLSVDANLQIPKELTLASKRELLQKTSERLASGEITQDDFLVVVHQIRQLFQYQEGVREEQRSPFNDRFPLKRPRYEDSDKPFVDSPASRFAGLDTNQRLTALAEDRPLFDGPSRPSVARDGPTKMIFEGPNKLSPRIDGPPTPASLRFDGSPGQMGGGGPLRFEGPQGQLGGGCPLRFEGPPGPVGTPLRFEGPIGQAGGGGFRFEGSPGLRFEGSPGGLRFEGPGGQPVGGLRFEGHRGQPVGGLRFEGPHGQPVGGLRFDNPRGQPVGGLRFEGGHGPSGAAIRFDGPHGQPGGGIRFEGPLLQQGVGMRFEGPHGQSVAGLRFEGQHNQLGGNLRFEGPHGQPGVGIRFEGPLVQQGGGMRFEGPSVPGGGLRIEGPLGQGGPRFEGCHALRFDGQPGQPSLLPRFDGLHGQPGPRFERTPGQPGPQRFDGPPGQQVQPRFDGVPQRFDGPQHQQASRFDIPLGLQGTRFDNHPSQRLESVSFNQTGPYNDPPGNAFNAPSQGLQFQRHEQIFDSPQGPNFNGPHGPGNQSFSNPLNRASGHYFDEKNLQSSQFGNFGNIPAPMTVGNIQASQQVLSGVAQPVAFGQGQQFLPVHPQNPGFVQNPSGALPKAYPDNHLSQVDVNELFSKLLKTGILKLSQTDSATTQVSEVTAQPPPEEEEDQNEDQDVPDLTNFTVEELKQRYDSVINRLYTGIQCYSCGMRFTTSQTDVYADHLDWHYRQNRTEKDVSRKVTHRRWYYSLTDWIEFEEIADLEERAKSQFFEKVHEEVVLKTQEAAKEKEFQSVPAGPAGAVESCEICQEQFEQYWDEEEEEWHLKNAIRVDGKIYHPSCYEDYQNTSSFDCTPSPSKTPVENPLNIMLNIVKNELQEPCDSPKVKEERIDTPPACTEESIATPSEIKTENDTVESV
Sequence of UniProt P51817 (P51817 whole entry, looked up): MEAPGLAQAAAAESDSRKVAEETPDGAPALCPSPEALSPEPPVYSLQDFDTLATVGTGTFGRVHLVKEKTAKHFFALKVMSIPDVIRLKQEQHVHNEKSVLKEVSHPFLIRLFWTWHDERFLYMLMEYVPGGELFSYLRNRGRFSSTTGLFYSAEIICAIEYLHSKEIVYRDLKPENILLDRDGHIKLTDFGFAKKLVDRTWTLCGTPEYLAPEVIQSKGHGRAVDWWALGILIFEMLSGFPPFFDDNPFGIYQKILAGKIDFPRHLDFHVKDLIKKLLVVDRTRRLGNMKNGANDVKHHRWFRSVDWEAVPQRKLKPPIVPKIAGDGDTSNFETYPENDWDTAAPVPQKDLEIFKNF
Sequence of UniProt Q14442 (Q14442 whole entry, looked up): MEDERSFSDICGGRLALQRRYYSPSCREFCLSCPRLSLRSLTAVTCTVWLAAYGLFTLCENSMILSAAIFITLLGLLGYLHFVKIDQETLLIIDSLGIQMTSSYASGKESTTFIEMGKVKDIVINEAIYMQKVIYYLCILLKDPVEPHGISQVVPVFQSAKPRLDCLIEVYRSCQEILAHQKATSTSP
Sequence of UniProt Q15126 (Q15126 whole entry, looked up): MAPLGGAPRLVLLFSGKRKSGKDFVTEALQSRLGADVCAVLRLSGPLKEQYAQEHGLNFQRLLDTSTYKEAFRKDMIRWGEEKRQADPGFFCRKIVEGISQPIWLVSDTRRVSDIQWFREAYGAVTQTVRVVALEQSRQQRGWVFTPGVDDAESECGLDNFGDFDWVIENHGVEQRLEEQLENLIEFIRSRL
Sequence of UniProt P28065 (P28065 whole entry, looked up): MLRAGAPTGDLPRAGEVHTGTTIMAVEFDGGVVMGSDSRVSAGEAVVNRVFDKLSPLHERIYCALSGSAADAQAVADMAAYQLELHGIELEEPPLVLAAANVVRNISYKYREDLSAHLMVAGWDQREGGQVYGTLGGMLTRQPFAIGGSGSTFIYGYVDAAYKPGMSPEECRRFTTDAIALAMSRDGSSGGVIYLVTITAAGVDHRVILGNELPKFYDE

log2 fold change, inactive:
PCBP2 (UniProt F8VRH0) 0.123, PPP2R5B (UniProt Q15173) 0.104, PTEN isoform 2 (UniProt P60484) -0.016, PHLDB1 isoform 2 (UniProt Q86UU1) 0.016, PHC3 isoform 7 (UniProt Q8NDX5) 0.096, PSMC1 (UniProt G3V4X1) -0.154, POLR2E (UniProt P19388) 0.018, PIAS4 (UniProt Q8N2W9) 0.07, PRR14L (UniProt Q5THK1) -0.038, PHRF1 (UniProt Q9P1Y6) -0.058, PSMA3 (UniProt G3V4X5) 0.013, PSMB9 (UniProt P28065) -0.047, PIGH (UniProt Q14442) -0.025, PDE4A (UniProt P27815) 0.024, PUF60 isoform 2 (UniProt Q9UHX1) 0.35, PRKCE (UniProt Q02156) 0.085, PSD3 (UniProt Q9NYI0) 0.049, POLR2M (UniProt Q6EEV4) -0.066, PSMA3 (UniProt H0YJ03) -0.134, PCF11 (UniProt O94913) 0.006

log2 fold change, active:
PCNX1 (UniProt Q96RV3) -0.58

Compound: CCCc1cc(C)[nH]c(=O)c1CNC(=O)c1cc(-c2ccnc(N3CCN(C)CC3)c2)cc2c1cnn2C(C)C
Test: as above
Procedure, shortened: as §1

log2 fold change, inactive:
PCNX1 (UniProt Q96RV3) -0.035, PCBP2 (UniProt F8VRH0) -0.199, PPP2R5B (UniProt Q15173) -0.013, PMVK (UniProt Q15126) 0.016, PHLDB1 isoform 2 (UniProt Q86UU1) 0.14, PHC3 isoform 7 (UniProt Q8NDX5) 0.116, PPP2R5C isoform 2 (UniProt Q13362) -0.016, POLR2E (UniProt P19388) 0.099, PIAS4 (UniProt Q8N2W9) 1.31, PDE6D (UniProt O43924) -0.028, PMS2CL (UniProt Q68D20) 0.129, PHRF1 (UniProt Q9P1Y6) 0.146, PIM1 isoform 2 (UniProt P11309) -0.566, PIGH (UniProt Q14442) -0.069, PCBP2 (UniProt F8VZX2) -0.098, PUF60 isoform 2 (UniProt Q9UHX1) 0.123, PRKCE (UniProt Q02156) -0.02, PRKX (UniProt P51817) -0.103, PSD3 (UniProt Q9NYI0) 0.025, POLR2M (UniProt Q6EEV4) -0.073, PSMC3 (UniProt E9PLG2) -0.08, PCF11 (UniProt O94913) -0.3

Compound: CCN(CC)Cc1ccc2cc(COC(=O)Nc3ccc(C(=O)NO)cc3)ccc2c1 [givinostat]
Test: as above
Procedure, shortened: as §1

log2 fold change, active:
PRKCE (UniProt Q02156) -0.393

log2 fold change, inactive:
PCBP2 (UniProt F8VRH0) 0.04, PPP2R5B (UniProt Q15173) 0.083, PTEN isoform 2 (UniProt P60484) -0.086, PMVK (UniProt Q15126) -0.068, PHLDB1 isoform 2 (UniProt Q86UU1) -0.012, PHC3 isoform 7 (UniProt Q8NDX5) 0.17, PPP2R5C isoform 2 (UniProt Q13362) 0.048, PSMC1 (UniProt G3V4X1) 0.095, POLR2E (UniProt P19388) -0.007, PDE4DIP (UniProt E9PS60) 0.016, PDE6D (UniProt O43924) -0.052, PHRF1 (UniProt Q9P1Y6) 0.034, PPP1R12B isoform 6 (UniProt O60237) 0.252, PSMB9 (UniProt P28065) -0.179, PIGH (UniProt Q14442) -0.011, PCBP2 (UniProt F8VZX2) 0.009, PUM1 (UniProt Q14671) 0.08, PDE4A (UniProt P27815) 0.015, PRKX (UniProt P51817) 0.036, POLR2M (UniProt Q6EEV4) -0.105

Compound: CCN(CCCOc1ccc2c(Nc3cc(CC(=O)Nc4cccc(F)c4)[nH]n3)ncnc2c1)CCOP(=O)(O)O [barasertib]
Test: as above
Procedure, shortened: as §1

log2 fold change, inactive:
PCNX1 (UniProt Q96RV3) 0.026, PCBP2 (UniProt F8VRH0) -0.201, PPP2R5B (UniProt Q15173) 0.009, PMVK (UniProt Q15126) 0.014, PHLDB1 isoform 2 (UniProt Q86UU1) 0.117, PHC3 isoform 7 (UniProt Q8NDX5) 0, PPP2R5C isoform 2 (UniProt Q13362) 0.055, PLCXD1 (UniProt Q9NUJ7) -0.003, POLR2E (UniProt P19388) -0.03, PDE6D (UniProt O43924) 0.002, PTP4A3 (UniProt O75365) -0.01, PAN2 (UniProt Q504Q3) 0.088, PPP1R12B isoform 6 (UniProt O60237) 0.108, PSMA3 (UniProt G3V4X5) 0.103, PSMB9 (UniProt P28065) 0.12, PIGH (UniProt Q14442) -0.219, PCBP2 (UniProt F8VZX2) -0.173, PDE4A (UniProt P27815) 0.049, PUF60 isoform 2 (UniProt Q9UHX1) 0.095, PRKD2 (UniProt M0R346) -0.337, PRKCE (UniProt Q02156) 0.013, PRKX (UniProt P51817) 0.126, POLR2M (UniProt Q6EEV4) -0.055, PSMC3 (UniProt E9PLG2) 0.02, PCF11 (UniProt O94913) -0.168
